Source: PubChem BioAssay (NCATS)
Where “and” joins values, the source holds several entries; their conditions need not be identical. Equal values may be shown once. A number with no mark means an inactive call. Inconclusive results are not listed. A call without a number means that no potency is given here. Calls of active or inactive are those of the source. Unless noted, the call rests on the fitted dose curve; in most records, active means well fitted curve in the direction sought with a large enough effect; inconclusive means small, poorly fitted or top-dose-only effect, or another doubt; inactive means no such curve, though single readings can be large; an effect the other way counts as inactive or inconclusive.

Experiments:
[1] = target: Beta-2 adrenergic receptor (Homo sapiens) (UniProt P07550); test: qHTS validation assay of beta-arrestin-biased ligands of beta2-adrenergic receptor (AID 485366)
Method in brief: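 Tango cells (recombinant beta2-AR with recombinant beta-arrestin; recruitment releases tTA driving luciferase) were treated with compounds titrated up to 46 microM for 18 hr at 37 degrees C. Luminescence gave %Activity, and concentration-response curves were curve-classified.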

[2] = Quantitative high throughput screen for delayed death inhibitors of the malarial parasite plastid, 96 hour incubation (AID 488745); further: nearly all actives have a fitted effect of over 70% in size; further: potency means the concentration at half of the fitted maximal effect
Method in brief: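 Growth of reporter-bearing P. falciparum in red cells is measured after 96 h with compound, covering two erythrocytic cycles. Luminescence from the integrated luciferase serves as the growth signal.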

[3] = Quantitative high throughput screen for delayed death inhibitors of the malarial parasite plastid, 48 hour incubation (AID 488752); further: nearly all actives have a fitted effect of over 65% in size; further: potency means the concentration at half of the fitted maximal effect
Method in brief: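 One parasite generation (48 h, 37 C, 5% CO2) of luciferase-reporter P. falciparum in erythrocytes is run with test compound; decreased luminescence indicates inhibited growth.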

[4] = target: Thioredoxin reductase 1, cytoplasmic (Rattus norvegicus) (UniProt O89049); test: qHTS Assay for Substrates of Mammalian Selenoprotein Thioredoxin Reductase 1 (TrxR1) (AID 488772);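 further: NADPH fluorescence in the first read after selenite addition and not the 8 min delta; series mostly up to about 57 µM; a drop in NADPH fluorescence below the no-compound background marks a TrxR1 substrate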
Thioredoxin reductase 1, cytoplasmic (Rattus norvegicus), sequence (O89049 whole entry, looked up): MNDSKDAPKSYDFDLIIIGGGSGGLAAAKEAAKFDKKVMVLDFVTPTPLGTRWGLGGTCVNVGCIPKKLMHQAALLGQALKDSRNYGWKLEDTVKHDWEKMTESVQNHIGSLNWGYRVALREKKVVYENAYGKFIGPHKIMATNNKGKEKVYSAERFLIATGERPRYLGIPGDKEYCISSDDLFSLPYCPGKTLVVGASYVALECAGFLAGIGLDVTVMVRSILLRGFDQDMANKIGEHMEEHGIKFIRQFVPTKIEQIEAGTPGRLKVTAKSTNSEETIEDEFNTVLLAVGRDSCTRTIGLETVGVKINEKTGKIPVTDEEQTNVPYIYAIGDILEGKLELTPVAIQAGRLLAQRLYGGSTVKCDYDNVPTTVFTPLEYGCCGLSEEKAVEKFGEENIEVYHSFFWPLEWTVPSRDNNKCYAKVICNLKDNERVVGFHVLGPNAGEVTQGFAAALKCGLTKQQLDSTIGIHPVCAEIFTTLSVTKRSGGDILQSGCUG
Method in brief: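 Quantitative HTS in Tris-HCl buffer at pH 7.5 with EDTA and Tween-20, using rat TrxR1, 400 uM NADPH and 400 uM selenite (final). A fall in initial NADPH fluorescence relative to background marked substrate behaviour.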

[5] = target: Thioredoxin reductase 1, cytoplasmic (Rattus norvegicus) (UniProt O89049); test: qHTS Assay for Inhibitors of Mammalian Selenoprotein Thioredoxin Reductase 1 (TrxR1) (AID 488773); conditions: Potency: inhibition; further: nearly all actives have a fitted effect of over 40% in size; further: potency means the concentration at half of the fitted maximal effect
Method in brief: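 Steps: enzyme (90 nM) plus NADPH (400 uM final), 5 min at ~22 deg C; compound added, 15 min; selenite (400 uM final) added; fluorescence followed for 8 min. Concentration-response curves derived from the normalized delta values.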

[6] = target: M-phase phosphoprotein 8 (Homo sapiens) (UniProt Q99549); test: qHTS Validation Assay for Inhibitors for MPP8 Chromodomain Interactions with Methylated Histone Tails (AID 488949);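 further: 50 nM MPP8 with 50 nM peptide preformed then compounds added for 30 min; AlphaScreen signal from MPP8 chromodomain bound to biotinylated H3K9me3 peptide; top concentration of the series differs between compounds; nearly all actives have a fitted effect of over 55% in size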
Method in brief: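 50 nM MPP8 + 50 nM b-H3K9me3 peptide, PBS pH 7.4/0.01% Tween-20, 30 min RT; + cpd 30 min RT; + AlphaScreen donor/Ni-chelate acceptor beads 10 ug/mL final, 30 min dark; luminescence read.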

[7] = target: Chromobox protein homolog 1 (Homo sapiens) (UniProt P83916); test: qHTS Validation Assay for Inhibitors of HP1-beta Chromodomain Interactions with Methylated Histone Tails (AID 488953); further: nearly all actives have a fitted effect of over 50% in size; further: potency means the concentration at half of the fitted maximal effect
Chromobox protein homolog 1 (Homo sapiens), sequence (P83916 whole entry, looked up): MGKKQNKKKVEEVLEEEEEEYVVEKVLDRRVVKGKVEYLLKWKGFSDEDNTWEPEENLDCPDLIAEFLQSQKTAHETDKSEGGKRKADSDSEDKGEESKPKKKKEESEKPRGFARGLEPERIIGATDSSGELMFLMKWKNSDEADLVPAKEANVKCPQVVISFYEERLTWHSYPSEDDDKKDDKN
Method in brief: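 Measured as loss of AlphaScreen luminescence from streptavidin donor and nickel acceptor beads (10 ug/mL final) bridging HP1-beta and biotin-H3(1-18)K9me3, each 50 nM. Compounds met the preassembled complex for 30 min at RT.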

[8] = target: Methanococcus maripaludis chaperonin (MmCpn) (UniProt Q6LX38); test: High-Throughput Screening for Modulators of Cytosolic Chaperonin Activity: MmCpn Primary Screen (AID 488978);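 further: 50 nM MmCpn enzyme hydrolysing 30 µM ATP at 37 °C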
Methanococcus maripaludis chaperonin (MmCpn), sequence (Q6LX38 1-543): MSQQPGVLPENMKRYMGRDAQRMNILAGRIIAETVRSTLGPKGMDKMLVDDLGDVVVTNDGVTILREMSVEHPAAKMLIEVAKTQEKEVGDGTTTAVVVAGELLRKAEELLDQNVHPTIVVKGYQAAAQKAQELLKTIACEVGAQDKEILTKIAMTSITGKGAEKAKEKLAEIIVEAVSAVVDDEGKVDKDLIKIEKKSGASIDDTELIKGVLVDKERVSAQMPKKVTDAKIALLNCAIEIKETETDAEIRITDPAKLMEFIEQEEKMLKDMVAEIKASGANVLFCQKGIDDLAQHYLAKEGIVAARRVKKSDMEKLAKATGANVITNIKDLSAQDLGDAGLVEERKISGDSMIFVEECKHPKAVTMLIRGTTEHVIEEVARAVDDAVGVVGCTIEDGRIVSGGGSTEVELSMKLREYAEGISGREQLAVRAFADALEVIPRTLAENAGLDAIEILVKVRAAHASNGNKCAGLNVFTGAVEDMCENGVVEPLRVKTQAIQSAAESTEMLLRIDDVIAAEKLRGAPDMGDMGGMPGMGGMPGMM
Method in brief: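 Steps: chaperonin 50 nM final; add compound, 5 min RT; start with ATP, 30 uM final; hold 10 min at 37C; add ADP Transcreener HTRF reagent, 5 min; read ex 320, em 590 and 665 nm.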

[9] = target: Transient receptor potential cation channel subfamily V member 1 (Homo sapiens) (UniProt Q8NER1); test: HTS Assay for Compounds that Act as Enhancers of the Vanilloid Receptor 1 (AID 488979)
Transient receptor potential cation channel subfamily V member 1 (Homo sapiens), sequence (Q8NER1 whole entry, looked up): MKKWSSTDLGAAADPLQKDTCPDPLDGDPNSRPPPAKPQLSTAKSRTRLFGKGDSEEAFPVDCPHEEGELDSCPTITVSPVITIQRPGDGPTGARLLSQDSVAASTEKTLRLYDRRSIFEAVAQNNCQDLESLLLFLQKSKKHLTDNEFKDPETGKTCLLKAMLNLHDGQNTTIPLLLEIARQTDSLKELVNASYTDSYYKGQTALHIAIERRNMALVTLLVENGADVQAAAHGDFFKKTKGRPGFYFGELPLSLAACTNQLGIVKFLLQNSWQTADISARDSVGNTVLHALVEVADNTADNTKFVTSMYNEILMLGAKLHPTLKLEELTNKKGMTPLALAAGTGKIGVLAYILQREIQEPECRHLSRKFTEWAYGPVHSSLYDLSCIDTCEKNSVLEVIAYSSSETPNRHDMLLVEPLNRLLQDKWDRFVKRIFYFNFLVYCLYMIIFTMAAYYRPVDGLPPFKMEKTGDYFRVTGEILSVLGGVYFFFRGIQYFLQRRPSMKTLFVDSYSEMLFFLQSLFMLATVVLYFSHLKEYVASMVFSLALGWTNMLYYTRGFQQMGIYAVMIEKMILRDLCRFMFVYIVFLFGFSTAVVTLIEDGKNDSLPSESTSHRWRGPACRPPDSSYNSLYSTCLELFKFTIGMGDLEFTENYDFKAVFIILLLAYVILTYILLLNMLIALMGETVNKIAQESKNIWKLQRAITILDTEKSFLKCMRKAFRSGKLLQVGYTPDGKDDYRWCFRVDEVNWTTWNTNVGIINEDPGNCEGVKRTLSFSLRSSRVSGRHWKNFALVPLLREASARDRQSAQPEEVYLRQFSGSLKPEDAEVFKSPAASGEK
Method in brief: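 TRPV1-expressing cells loaded with Fluo-8 calcium dye; compounds added and calcium influx read kinetically for 3 min (agonist phase), then capsaicin at EC20 added and read 2 min more for enhancement. Fluorescence ex 480/em 520 nm.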

[10] = target: D(1A) dopamine receptor (Homo sapiens) (UniProt P21728); test: HTS Assay for Allosteric Agonists of the Human D1 Dopamine Receptor: Primary Screen for Agonists (AID 488981)
D(1A) dopamine receptor (Homo sapiens), sequence (P21728 whole entry, looked up): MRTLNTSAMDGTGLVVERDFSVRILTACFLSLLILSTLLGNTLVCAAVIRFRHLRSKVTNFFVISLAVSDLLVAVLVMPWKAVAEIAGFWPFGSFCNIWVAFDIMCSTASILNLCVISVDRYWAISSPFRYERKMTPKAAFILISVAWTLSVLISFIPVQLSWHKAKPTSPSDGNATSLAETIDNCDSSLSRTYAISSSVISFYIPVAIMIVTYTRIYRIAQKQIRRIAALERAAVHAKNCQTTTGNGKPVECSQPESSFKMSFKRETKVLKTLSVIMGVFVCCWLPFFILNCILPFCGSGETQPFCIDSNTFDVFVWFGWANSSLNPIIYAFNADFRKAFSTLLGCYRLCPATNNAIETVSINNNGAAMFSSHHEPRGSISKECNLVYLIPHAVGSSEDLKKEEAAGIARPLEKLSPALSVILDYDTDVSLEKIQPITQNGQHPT
Method in brief: (§1)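 Tetracycline-induced HEK293 T-REx cells force-coupled to calcium signalling were incubated overnight at 30 C and dye-loaded at room temperature. Calcium flux over 180 s after compound addition flagged agonists; a further 180 s read after EC20 dopamine flagged potentiators.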

[11] = target: D(1A) dopamine receptor (Homo sapiens) (UniProt P21728); test: HTS Assay for Allosteric Agonists of the Human D1 Dopamine Receptor: Primary Screen for Potentiators (AID 488982)
Method in brief: as §1

[12] = target: D(1A) dopamine receptor (Homo sapiens) (UniProt P21728); test: HTS Assay for Allosteric Agonists of the Human D1 Dopamine Receptor: Primary Screen for Antagonists (AID 488983);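 further: calcium flux response to an EC80 dopamine challenge measured with no-wash dye; nearly all actives have a fitted effect of over 65% in size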
Method in brief: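 Screening of inducible HEK293 T-REx D1 cells: compound first, EC80 dopamine 180 s later, each phase read kinetically for calcium over 180 s.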

[13] = Validation screen for small molecules that induce genotoxicity in human embryonic kidney (HEK293T) cells expressing luciferase-tagged ELG1 (AID 493106)
Method in brief: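 Reporter-gene quantitative HTS in HEK293T cells carrying luciferase-tagged ELG1, whose level climbs under genotoxic stress. Compound exposure lasts 16 hr at 37 °C before luciferase detection.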

[14] = target: ATPase family AAA domain-containing protein 5 (Homo sapiens) (UniProt Q96QE3); test: Validation screen for small molecules that inhibit ELG1-dependent DNA repair in human embryonic kidney (HEK293T) cells expressing luciferase-tagged ELG1 (AID 493107);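 further: cells co-treated with the DNA-damaging agent 5-fluorouridine alongside compound; series mostly up to about 46 µM; inhibitors lower the ELG1-luciferase luminescence signal; nearly all actives have a fitted effect of over 70% in size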
ATPase family AAA domain-containing protein 5 (Homo sapiens), sequence (Q96QE3 whole entry, looked up, the tested form may be a part): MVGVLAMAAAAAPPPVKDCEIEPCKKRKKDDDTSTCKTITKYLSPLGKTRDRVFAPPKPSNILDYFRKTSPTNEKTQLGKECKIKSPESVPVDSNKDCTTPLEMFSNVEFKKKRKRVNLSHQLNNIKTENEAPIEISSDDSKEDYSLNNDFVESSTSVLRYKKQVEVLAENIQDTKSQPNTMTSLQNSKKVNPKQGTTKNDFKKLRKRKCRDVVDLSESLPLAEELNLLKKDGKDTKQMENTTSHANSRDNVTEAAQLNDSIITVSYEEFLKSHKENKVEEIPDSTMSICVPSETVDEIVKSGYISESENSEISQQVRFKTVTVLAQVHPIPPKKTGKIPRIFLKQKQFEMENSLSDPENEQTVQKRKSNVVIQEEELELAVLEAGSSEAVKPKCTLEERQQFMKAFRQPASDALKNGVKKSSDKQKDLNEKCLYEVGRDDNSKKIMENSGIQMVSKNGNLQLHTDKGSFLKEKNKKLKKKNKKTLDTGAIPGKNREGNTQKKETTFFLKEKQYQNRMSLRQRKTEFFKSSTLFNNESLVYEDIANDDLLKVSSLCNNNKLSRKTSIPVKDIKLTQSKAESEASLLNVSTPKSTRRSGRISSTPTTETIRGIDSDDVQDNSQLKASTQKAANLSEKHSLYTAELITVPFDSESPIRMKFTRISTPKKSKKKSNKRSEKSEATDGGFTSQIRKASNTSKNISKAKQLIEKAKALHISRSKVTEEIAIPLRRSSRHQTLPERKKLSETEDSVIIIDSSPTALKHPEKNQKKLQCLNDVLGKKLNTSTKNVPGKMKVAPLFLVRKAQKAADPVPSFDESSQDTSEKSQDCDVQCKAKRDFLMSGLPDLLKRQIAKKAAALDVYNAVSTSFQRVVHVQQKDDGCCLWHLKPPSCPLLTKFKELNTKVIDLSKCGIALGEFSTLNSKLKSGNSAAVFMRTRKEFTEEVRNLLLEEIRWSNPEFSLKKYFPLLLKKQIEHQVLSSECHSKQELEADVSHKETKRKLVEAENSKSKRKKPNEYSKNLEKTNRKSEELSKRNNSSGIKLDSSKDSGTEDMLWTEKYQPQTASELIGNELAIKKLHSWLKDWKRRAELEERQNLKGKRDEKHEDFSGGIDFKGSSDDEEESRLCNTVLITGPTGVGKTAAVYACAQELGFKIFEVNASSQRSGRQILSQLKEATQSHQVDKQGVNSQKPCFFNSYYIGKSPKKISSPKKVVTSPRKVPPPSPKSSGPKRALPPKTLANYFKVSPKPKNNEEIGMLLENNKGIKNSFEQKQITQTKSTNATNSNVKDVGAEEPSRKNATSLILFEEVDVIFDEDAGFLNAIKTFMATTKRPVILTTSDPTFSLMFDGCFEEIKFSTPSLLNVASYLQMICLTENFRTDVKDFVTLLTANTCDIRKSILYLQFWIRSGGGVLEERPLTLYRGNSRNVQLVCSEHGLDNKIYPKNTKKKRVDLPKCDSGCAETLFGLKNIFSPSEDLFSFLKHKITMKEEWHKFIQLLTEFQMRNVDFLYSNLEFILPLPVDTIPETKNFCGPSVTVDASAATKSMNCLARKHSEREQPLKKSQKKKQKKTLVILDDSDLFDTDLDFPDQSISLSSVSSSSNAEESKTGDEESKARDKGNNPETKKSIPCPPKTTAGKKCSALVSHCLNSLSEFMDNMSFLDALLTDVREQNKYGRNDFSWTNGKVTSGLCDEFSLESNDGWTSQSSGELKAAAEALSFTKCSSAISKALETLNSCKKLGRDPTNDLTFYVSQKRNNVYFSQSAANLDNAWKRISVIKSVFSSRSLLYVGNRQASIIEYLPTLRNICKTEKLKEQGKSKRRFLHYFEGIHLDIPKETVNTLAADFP
Method in brief: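 Quantitative HTS in HEK293T cells carrying luciferase-tagged ELG1, stimulated with 5-fluorouridine alongside compound for 16 hr. Loss of luciferase signal marks inhibition of ELG1 response.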

[15] = target: Thyrotropin-releasing hormone receptor (Homo sapiens) (UniProt P34981); test: qHTS for Small Molecule Agonists and Allosteric Enhancers of Human TRH Receptor: Validation Screen for Agonists (AID 493127;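 active means calcium activation more than 3 SD above the typical response in the agonist read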;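 further: intracellular calcium rise by fluo-8 fluorescence before TRH EC20 addition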); conditions: TRH receptor agonist cell assay; at 2 µM; stronger effect = higher value
Method in brief: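 Gq-coupled calcium mobilization in TRHR cells after compound addition, monitored kinetically with fluo-8 dye on an FDSS reader.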

[16] = target: Thyrotropin receptor (Homo sapiens) (UniProt P16473); test: qHTS Assay for Antagonists of the Thyroid Stimulating Hormone Receptor (AID 488980); further: series mostly up to about 58 µM
Method in brief: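 Readout is cAMP by HTRF competition between cellular cAMP and cAMP-d2 for a cryptate-labelled antibody. Antagonism was assessed in TSHR-transfected HEK293 cells stimulated with 4 nM TSH (EC80, final) in the presence of RO 20-1724.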

[17] = target: Flap endonuclease 1 (Homo sapiens) (UniProt P39748); test: qHTS Validation Assay for the Inhibitors of Human Flap endonuclease 1 (FEN1) (AID 488816)
Flap endonuclease 1 (Homo sapiens), sequence (P39748 whole entry, looked up): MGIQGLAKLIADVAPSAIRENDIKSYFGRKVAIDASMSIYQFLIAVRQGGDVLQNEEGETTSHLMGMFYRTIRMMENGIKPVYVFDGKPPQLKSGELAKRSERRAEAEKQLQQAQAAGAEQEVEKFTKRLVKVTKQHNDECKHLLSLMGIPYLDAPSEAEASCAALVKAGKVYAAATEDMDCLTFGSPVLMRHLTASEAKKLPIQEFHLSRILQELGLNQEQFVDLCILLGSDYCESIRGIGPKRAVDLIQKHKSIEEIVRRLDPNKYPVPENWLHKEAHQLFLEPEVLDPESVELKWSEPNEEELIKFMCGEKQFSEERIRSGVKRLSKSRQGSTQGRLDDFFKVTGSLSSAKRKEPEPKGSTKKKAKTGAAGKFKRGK
Method in brief: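 FEN1, dispensed as a 10 nM reagent, was preincubated with pin-transferred compounds for 15 min at room temperature before substrate was added (50 nM final). Plates were read at 0 and 15 min, and a four-parameter Hill equation was fitted to the concentration-response data.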

SMILES | outcome [1] | Potency [2] | Potency [3] | outcome [4] | Potency [5] | Potency [6] | Potency [7] | outcome [8] | outcome [9] | Potency [10] | Potency [11] | Potency [12] | Potency [13] | Potency [14] | activation [15] | outcome [16] | Potency [17]
O=C(O)Cc1ccc(O)c(O)c1 | inactive | inactive | inactive | inactive | 7.52 µM (active) | inactive | inactive | inactive | inactive | inactive | inactive | inactive | inactive | inactive | 0.938% | – | –
[Li+] | inactive | inactive | inactive | inactive | inactive | inactive | inactive | inactive | inactive | – | – | inactive | – | inactive | 1.31% | inactive | –
CC(=O)[C@H]1CCC2C3CC=C4C[C@@H](OS(=O)(=O)O)CC[C@]4(C)C3CC[C@@]21C (stereo partly specified) | inactive | inactive | inactive | inactive | inactive | inactive | inactive | inactive | inactive | inactive | inactive | inactive | inactive | – | -0.125% | inactive | –
NC1(C(=O)O)CC1 | inactive | inactive | inactive | inactive | inactive | inactive | inactive | – | inactive | inactive | inactive | – | – | inactive | 0.688% | inactive | inactive
Nc1ncnc2c1ncn2C1CCCO1 (stereo unspecified) | inactive | inactive | inactive | inactive | – | inactive | 0.006 µM (active) | inactive | inactive | inactive | inactive | inactive | inactive | inactive | -0.25% | inactive | inactive
O=C1C2C=CC=CC2=NC(=S)N1CCN1CCC(=C(c2ccc(F)cc2)c2ccc(F)cc2)CC1 (stereo unspecified) | inactive | inactive | inactive | inactive | inactive | – | – | inactive | inactive | inactive | inactive | – | – | inactive | – | inactive | inactive
Cc1ccc([N+](=O)[O-])cc1S(=O)(=O)N(C)C | inactive | inactive | inactive | inactive | inactive | – | inactive | inactive | inactive | inactive | – | inactive | inactive | – | 1.19% and 0.125% | inactive | inactive
O=c1cc(-c2ccccc2)[nH]c2nc(Cl)ccc12 | inactive | inactive | inactive | inactive | – | inactive | inactive | inactive | inactive | inactive | inactive | inactive | inactive | – | -0.438% | inactive | inactive
Cc1cccc(C(=O)NCN2CCN(c3ccccc3C#N)CC2)c1 | inactive | inactive | inactive | inactive | – | inactive | inactive | inactive | inactive | inactive | inactive | – | – | – | 0.562% | inactive | inactive
N=C(N)SCCN | inactive | inactive | inactive | inactive | inactive | – | inactive | inactive | inactive | inactive | inactive | inactive | inactive | – | 0.688% | inactive | inactive
C=CCn1c(=O)c2c(nc(-c3ccc(S(=O)(=O)O)cc3)n2C)n(C)c1=O | inactive | inactive | inactive | inactive | inactive | inactive | – | inactive | inactive | inactive | – | inactive | inactive | inactive | -0.312% | inactive | –
CCC(=O)N1CCN(C(=O)c2ccccc2)CC1 | inactive | inactive | inactive | inactive | inactive | inactive | inactive | – | inactive | inactive | inactive | inactive | inactive | – | 1.38% | inactive | inactive
COC1(C2=NCCN2)COc2ccccc2O1 (stereo unspecified) | inactive | inactive | inactive | inactive | inactive | inactive | – | inactive | inactive | inactive | inactive | inactive | inactive | inactive | 1.62% | inactive | inactive
Nc1ncnc2c1c(-c1ccc(Oc3ccccc3)cc1)cn2C1CCCC1 | inactive | 7.38 µM (active) | 9.28 µM (active) | inactive | inactive | – | – | inactive | inactive | inactive | – | – | inactive | – | -5.06% | inactive | inactive
Cc1nc(N=Nc2ccc(C(=O)O)cc2)c(COP(=O)(O)O)c(C=O)c1O | inactive | inactive | inactive | inactive | – | inactive | 50.1 µM (active) | inactive | inactive | inactive | inactive | inactive | inactive | – | 0.125% | inactive | inactive
O=C(O)C1=CCCN(CCON=C(c2ccccc2)c2ccccc2)C1 | inactive | inactive | inactive | inactive | inactive | inactive | – | – | inactive | inactive | inactive | inactive | inactive | – | -3% | inactive | inactive
NC1CCN(O)C1=O (stereo unspecified) | inactive | inactive | inactive | inactive | inactive | – | inactive | inactive | inactive | inactive | inactive | inactive | – | – | 0.875% | – | inactive
